Publication PMC7819943, “Rice protein-binding microarrays: a tool to detect cis-acting elements near promoter regions in rice”
Whole data set: some 68,000 sequences, median “fluorescence intensity (a.u.)” near 9,100, cut for the highest 2% near 16,000. For the sample, the highest values were picked, then their nearest neighbours and some sequences at random.

target: OsWRKY34 (Oryza sativa, UniProt Q0JBA9 1-250); experiment: protein-binding microarray (RPBM); PBS, 2% BSA, 51.3 ng/ul salmon testes DNA, 50 uM zinc acetate, 200 nM TF, 25 C, 1 h; high values mean tight binding; conditions: protein: recombinant; tags: N-terminal polyhistidine and DsRed monomer fusion (pET32a); label: CyDye5-dUTP incorporated in the synthesized complementary strand; 3' TTTTT single-stranded linker to array surface; dsDNA, one strand shown
Sequence (Q0JBA9 entry or part of it): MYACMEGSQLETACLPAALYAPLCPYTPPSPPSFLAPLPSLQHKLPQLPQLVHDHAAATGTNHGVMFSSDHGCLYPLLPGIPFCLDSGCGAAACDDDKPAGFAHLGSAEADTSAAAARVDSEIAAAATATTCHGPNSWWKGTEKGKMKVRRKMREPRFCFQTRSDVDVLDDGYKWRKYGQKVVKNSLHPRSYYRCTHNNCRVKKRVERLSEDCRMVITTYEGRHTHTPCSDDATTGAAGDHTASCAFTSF
Summary of the method: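 A custom Agilent array was converted to double-stranded form by primer extension with Cy5-dUTP and blocked with 2% BSA. Protein at 200 nM in PBS with 2% BSA, salmon testes DNA and 50 µM zinc acetate was applied for 1 h at 25 °C, followed by washing. The proteins were polyhistidine–DsRed N-terminal fusions of transcription factors, expressed in E. coli BL21-CodonPlus and Ni–NTA-purified. The binding signal is per-feature fluorescence intensity (arbitrary units) from an Axon 4000B scanner.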

Sequence	binding signal
ACTGCTTTGTTCTATTTGATTATTTTTTTACTCATCAGATCGGAGTCACCTAGTGCAG	15900 fluorescence intensity (a.u.)
AATCAGAATATTACCTTCTTGTATTTGTTCTCTGTAGGAACGGAGTCACCTAGTGCAG	8870 fluorescence intensity (a.u.)
TTTCTTTCCTGTTTTAGGAGGGTTTTCCACGTTAAATCTTCGGAGTCACCTAGTGCAG	8290 fluorescence intensity (a.u.)
TATTTTTTGCTATTATCTTTCGTGTAAGCTATTTCTCTATCGGAGTCACCTAGTGCAG	9170 fluorescence intensity (a.u.)
AGGCTACACTATTAAACTTGCTCTTCTCAAGCTACTTCAACGGAGTCACCTAGTGCAG	8190 fluorescence intensity (a.u.)
ATCTATGTTTTTCTGCGGGCCGGGTTGGTTTGTTTCCTACCGGAGTCACCTAGTGCAG	10300 fluorescence intensity (a.u.)
ACATTTCTGTTATTCCCCGCGGACAAGTCACAACTACTTCCGGAGTCACCTAGTGCAG	9830 fluorescence intensity (a.u.)
AGCTGGTCATATTCTATGTTGATTATCTTCATGGTATGAACGGAGTCACCTAGTGCAG	9730 fluorescence intensity (a.u.)
TGTGTGCCTGTTGTCTCATTTGATCTGCCATTTCAGCGCACGGAGTCACCTAGTGCAG	10700 fluorescence intensity (a.u.)
TGAGTCCTTACCTCTCTCTCTCCAATGTTCGTCTGCGGCACGGAGTCACCTAGTGCAG	8390 fluorescence intensity (a.u.)
CCGGGTTCCTGTTTTTTCAACGCATGCACACTTTAATCTACGGAGTCACCTAGTGCAG	9290 fluorescence intensity (a.u.)
TCAGTAGCATTTCCGGGTCCCATCTATATGGACTAATTTTCGGAGTCACCTAGTGCAG	9100 fluorescence intensity (a.u.)
TCGTTAACTTTTTAATAAACGTTTGACCTTTCGTCTTATTCGGAGTCACCTAGTGCAG	10200 fluorescence intensity (a.u.)
TACATTACTTCATATTTTTTTCTGTTTGTGATTTCTATTTCGGAGTCACCTAGTGCAG	9740 fluorescence intensity (a.u.)
TCGTTTCAAAATACTTGACACCGTTGACTTTTTAGTACGTCGGAGTCACCTAGTGCAG	23300 fluorescence intensity (a.u.)
TGCACTAGTATGTATGACGTTGACTGTTTTTTTAAGGACGCGGAGTCACCTAGTGCAG	10200 fluorescence intensity (a.u.)
CTTGTTACTAATATACTAGTATTTGAGTGTTACACGTTTTCGGAGTCACCTAGTGCAG	8380 fluorescence intensity (a.u.)
CAGCTCGAGCTGTTTGCTTGTGGGGTTCTTGTTTTTCTTTCGGAGTCACCTAGTGCAG	8020 fluorescence intensity (a.u.)
GGTTTCGTTCGCGAGGAGGAGAGATCTGGTTGGGGAGATGCGGAGTCACCTAGTGCAG	9660 fluorescence intensity (a.u.)
ACCGAATCCGAATCCCGCGTTTCTTTGTTGCGCGCGCGACCGGAGTCACCTAGTGCAG	10100 fluorescence intensity (a.u.)
CAAGGAGGGAGTTGATGGTGGGATTGATCATGGGAGTTATCGGAGTCACCTAGTGCAG	8560 fluorescence intensity (a.u.)
TCTAGGGTTAGGGTTTCGTGATTTTTGGTTTTTTATTTTTCGGAGTCACCTAGTGCAG	16900 fluorescence intensity (a.u.)

Sequence	binding signal
AATGGTCAAACGTTGGATAAAAAGTCAACGGCGTCATACACGGAGTCACCTAGTGCAG	14700 fluorescence intensity (a.u.)
AATTGTAAAGTTGACTTTAATGTTTTTTTTATTGTGGTTTCGGAGTCACCTAGTGCAG	8740 fluorescence intensity (a.u.)
GCTAATAAGTGCTTACATTGTTTTGGATGATCACCAGCAACGGAGTCACCTAGTGCAG	8080 fluorescence intensity (a.u.)
CAGTGTCCGTTTTCTCCGACAAACTCGGCGTGGCCACAGTCGGAGTCACCTAGTGCAG	9840 fluorescence intensity (a.u.)
GCCGGCGGCAGGGTGGGGCGGGGACGCCTGCCGGCGTCGGCGGAGTCACCTAGTGCAG	9860 fluorescence intensity (a.u.)
CTTTTTATTACCGGTGTTTCGCTTTGGACCACCCTTCAACCGGAGTCACCTAGTGCAG	9170 fluorescence intensity (a.u.)
GACTATAGAGGCTTTGTTTGTTTGGGGTGTGTTTTTGTCTCGGAGTCACCTAGTGCAG	17200 fluorescence intensity (a.u.)
TATAGGTATTCACTACCTTATCATTTATTCATACCTTGTTCGGAGTCACCTAGTGCAG	8060 fluorescence intensity (a.u.)
CCACTCACCACGCGCGCTGCCCGCTTGCCTCCTCTGCCCACGGAGTCACCTAGTGCAG	10200 fluorescence intensity (a.u.)
CGCTCACTCGGTTTGGTTTGGTTTGGATTGTATTGGGTTGCGGAGTCACCTAGTGCAG	39200 fluorescence intensity (a.u.)
TAGTTTTGTTTAATTCCTGTCTCGGGTTTGGTTGGTTGCTCGGAGTCACCTAGTGCAG	19100 fluorescence intensity (a.u.)
TAAGACGAATGGTCAAATATGTGCTAAAAAGTCAACGGTGCGGAGTCACCTAGTGCAG	13100 fluorescence intensity (a.u.)
GGGGCGGAAACGGGCGAGGGAGGCGCGGGGAGGGTTTAAACGGAGTCACCTAGTGCAG	22600 fluorescence intensity (a.u.)
TCGCGTCGCGTTTCGACCTCGCGCTCTGGGTCTGGGTGTCCGGAGTCACCTAGTGCAG	8330 fluorescence intensity (a.u.)
AAGGTGGTGGGGCAGGTGGAGCGGGTGGTCGGGGCGACGCCGGAGTCACCTAGTGCAG	11300 fluorescence intensity (a.u.)
TCTGAGTGGTTCTCTGGGCGTTGTTGGTGCGTTCTTGATCCGGAGTCACCTAGTGCAG	8900 fluorescence intensity (a.u.)
ACAGCTTAAAATTTCCTCCTCCGCCCAAAAACCCTCTCGACGGAGTCACCTAGTGCAG	24300 fluorescence intensity (a.u.)
GTCCGCATCGAGCCGCAGATCTTTCTCACCGCCACCGATGCGGAGTCACCTAGTGCAG	8140 fluorescence intensity (a.u.)
GAGATGGGGAGGGAGGCCGGCCGGGAGAGGGAGAGAGAGGCGGAGTCACCTAGTGCAG	8890 fluorescence intensity (a.u.)
TGTGGGTGGGGTTATTTTTTCTTCGTTTTCCTATTTACGACGGAGTCACCTAGTGCAG	15700 fluorescence intensity (a.u.)
GGTGGTTTGAATTTGGTGTGGCGTTTTTCTTGGGCAGGGGCGGAGTCACCTAGTGCAG	21500 fluorescence intensity (a.u.)
TTGACGCCGTTGACTTTTTAATACATGTTTGACCATTCGTCGGAGTCACCTAGTGCAG	44300 fluorescence intensity (a.u.)

Sequence	binding signal
GCCACTCCTGACGTCAGCGTTGACTCGGTCAAACCCATCGCGGAGTCACCTAGTGCAG	19300 fluorescence intensity (a.u.)
GGCGAGGCGAATGTGATGGGCTAAGTTTTGTCGTTGGCAACGGAGTCACCTAGTGCAG	8210 fluorescence intensity (a.u.)
AGAATGTTTGCTCAAAGTATGTTTTTGTCATCTGTTTTTCCGGAGTCACCTAGTGCAG	8800 fluorescence intensity (a.u.)
TCCTTGTGCCCACTTCTAGCTAGCTTCCAAGTTCCAACCACGGAGTCACCTAGTGCAG	13700 fluorescence intensity (a.u.)
TACTGCCTCTCTCTGACCCCATTGACCAACTCCGTTGACCCGGAGTCACCTAGTGCAG	15800 fluorescence intensity (a.u.)
TTATCAATATCTCTCTCTCGGCGCGTATAGCCGTCGCGCGCGGAGTCACCTAGTGCAG	8690 fluorescence intensity (a.u.)
AAGTAAGATGCCACACACCATAGTCTGCTTCACTGTCAACCGGAGTCACCTAGTGCAG	9080 fluorescence intensity (a.u.)
ATGTATGCACGATGTGAGTGTCCGTGTTTGTAATGTGTTTCGGAGTCACCTAGTGCAG	11300 fluorescence intensity (a.u.)
AGTTCACTTTAGGTCCCTCTATTTGTCGTCCAGTCTGATTCGGAGTCACCTAGTGCAG	8180 fluorescence intensity (a.u.)
TCGCTAGTAGCTGTTGCTGCCTCTCCACCGCGTCCCTCTCCGGAGTCACCTAGTGCAG	11000 fluorescence intensity (a.u.)
CGTTGACTTTTTAGTACGTGTTTGACCATTCGTCTTATTCCGGAGTCACCTAGTGCAG	30200 fluorescence intensity (a.u.)
GATTGGGCGATTTCATCTTCTTCTTGGCCTTGAGGCGGTACGGAGTCACCTAGTGCAG	10000 fluorescence intensity (a.u.)
TATATACTTTCATGGGTCTATATTTATATGTATGTATACACGGAGTCACCTAGTGCAG	8690 fluorescence intensity (a.u.)
ACGCGGGGATGGATGATGGTGGTGGCGGCGAGGGGATGATCGGAGTCACCTAGTGCAG	9170 fluorescence intensity (a.u.)
ATAAGATATTTTTGACTTTGGTCAAAGTCAAATTGTTTCACGGAGTCACCTAGTGCAG	15300 fluorescence intensity (a.u.)
GGAGGAGTACGACGGGGTGGGAGCGGCGGTGGGTGGGATGCGGAGTCACCTAGTGCAG	11500 fluorescence intensity (a.u.)
ACTTCTACTCCTACTTCCCTGTGTGGCCCACAGCTAGATACGGAGTCACCTAGTGCAG	10300 fluorescence intensity (a.u.)
TCATGGGAGCAATTGCGCGATGTTTTTGTTCTTAACTTTCCGGAGTCACCTAGTGCAG	8050 fluorescence intensity (a.u.)
ACCCGTCTCTGTTCATCTCCACATCTTGTCTTCTCGCTGTCGGAGTCACCTAGTGCAG	18100 fluorescence intensity (a.u.)
GAACGGTCAAACATGTGTTAAAAAGTCAACGGTGTTAAACCGGAGTCACCTAGTGCAG	9470 fluorescence intensity (a.u.)
GGGTCGGTTTCTCTCTTGCTGTCTTCTCGATCGATCGATGCGGAGTCACCTAGTGCAG	20200 fluorescence intensity (a.u.)
CCGCCGCCGCTCGCCGCCGCATTGCGTTACTCGAGCTCGCCGGAGTCACCTAGTGCAG	8710 fluorescence intensity (a.u.)

Sequence	binding signal
ACGCTTGGTGGGGTGGGGTGGTGCTGGTGCCATGAACTGCCGGAGTCACCTAGTGCAG	22300 fluorescence intensity (a.u.)
CTGCCTGTCCCTTTCCTGCATCCATCCATCCATCTTGATCCGGAGTCACCTAGTGCAG	10600 fluorescence intensity (a.u.)
ATCTTGGGAAGGCCGTTACTCACTCTAGACTTTACTCCTCCGGAGTCACCTAGTGCAG	8270 fluorescence intensity (a.u.)
AAATTTTTATATGCTGTGTATTTTCTATTTTTTTTATTTTCGGAGTCACCTAGTGCAG	11100 fluorescence intensity (a.u.)
ATCGTCCTCTGCACCTGCACACATCATCACTGGGACAACCCGGAGTCACCTAGTGCAG	8140 fluorescence intensity (a.u.)
TGCGGCTTTGATTTGCGGGGTTCACACACGAGTAATTGCACGGAGTCACCTAGTGCAG	10900 fluorescence intensity (a.u.)
TCATTGCTCTCTGTGTTTCTCCGCTATGCCGCCACGTCTTCGGAGTCACCTAGTGCAG	16700 fluorescence intensity (a.u.)
GATGTGGATTTGGGATGTTAATTTGATTTGGGATTTGGGGCGGAGTCACCTAGTGCAG	10600 fluorescence intensity (a.u.)
ACCTCGGAAAGTACGGGGTTCTCGTCGGCTGGGTGGGTGTCGGAGTCACCTAGTGCAG	11500 fluorescence intensity (a.u.)
GCGAGGTCGGGGAGGTGGGTGCACAGTGCCCTGCGAGATGCGGAGTCACCTAGTGCAG	8120 fluorescence intensity (a.u.)
ACTTTTACATAGAATTTTTTTTTGAACACACCGTTTAGCACGGAGTCACCTAGTGCAG	8510 fluorescence intensity (a.u.)
CACCACCCCGGCCGCTTCCGCCACTTCACTCCACTCCACACGGAGTCACCTAGTGCAG	13200 fluorescence intensity (a.u.)
GGTTGGGTGTTTTTGCTTCTCTTGTAGTCTTTGTGTAGAACGGAGTCACCTAGTGCAG	21500 fluorescence intensity (a.u.)
TCATTCCTATGTTTTTTCTGTGTTTTGCAATTCTCTGTTTCGGAGTCACCTAGTGCAG	14900 fluorescence intensity (a.u.)
CTGATGTCTGAACGACTGTACCCGACGTTGTTGATTGCTTCGGAGTCACCTAGTGCAG	9820 fluorescence intensity (a.u.)
GGGGCAAGGAAGGAAGGGGAGGGGAGGGGTTGGGGCGATGCGGAGTCACCTAGTGCAG	25900 fluorescence intensity (a.u.)
TGCGGGTTGTTTTGATTGACAATTTAGTGTTGGTGTTGTTCGGAGTCACCTAGTGCAG	9980 fluorescence intensity (a.u.)
ATCGCTGGCTTATCATACTCTATTATACCTGCTCTAAGGACGGAGTCACCTAGTGCAG	10000 fluorescence intensity (a.u.)
TGGCATCATCGACCATACACTTTTGTCAATCCGTTCAGCTCGGAGTCACCTAGTGCAG	8910 fluorescence intensity (a.u.)
TCGTAGGGTGCGGGGTGGCTGCCTGTCTCCTTCGCCTCGCCGGAGTCACCTAGTGCAG	9680 fluorescence intensity (a.u.)
AATTCTCGTCTTCTCGGAGGTTTCTGAGGGGAGGGAGAGGCGGAGTCACCTAGTGCAG	8480 fluorescence intensity (a.u.)
GATTGCTTTGTGGGTGTATGGTTCATCTTCAATGGTTTACCGGAGTCACCTAGTGCAG	8030 fluorescence intensity (a.u.)
